Bioassay records from PubChem BioAssay.
A selection: hits, their analogues and other compounds. The true share with any hit is near 10%.
Pf growth 96h: Primary qHTS for delayed death inhibitors of the malarial parasite plastid, 96 hour incubation; P. falciparum luciferase reporter growth, 96 h; Potency, µM (doses to about 28.7 µM), without a hit: at the highest dose activity change, negative = inhibition, actives largely listed as inhibitors; 6.9% of 320,000 active; note: % is set by controls: 0 for no effect and ±100 for the full control effect
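Two-generation exposure (96 h) targets delayed-death phenotype. Reporter parasites carrying integrated firefly luciferase, in red cells at 2% hematocrit and 0.05% parasitemia final, kept at 37 C, 5% CO2; luminescence loss indicates inhibition.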
Pf growth 48h: Primary qHTS for delayed death inhibitors of the malarial parasite plastid, 48 hour incubation; P. falciparum luciferase growth in erythrocytes, 48 h; Potency, µM (highest dose often 28.7 µM), without a hit: at the top dose activity change, negative = inhibition, usual class: inhibitors; 5.9% of 310,000 active; AID 504832, 2011; note: % is set by controls: 0 for no effect and ±100 for the full control effect
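Luciferase-expressing parasites in RBCs, 2% Hct / 0.1% parasitemia final; RPMI 1640 + 0.5% Albumax; 37 C, 5% CO2, one generation; luminescence read-out, lower signal = inhibition.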
NS1 function inh: qHTS Assay for Inhibitors of Influenza NS1 Protein Function; Potency, µM (top dose mostly 46.1 µM), inactives show at the top dose activity, positive = more growth; AID 2326, 2010; 0.4% of 270,000 active; calls by dose curve; note: actives are rising curves; nearly all actives have a fitted effect of over 50% in size
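Compounds were scored for reversing the slow growth caused by influenza A NS1 in S. cerevisiae, measured by optical density at 600 nm. Assay medium contained 2% galactose at pH 6.0; NS1-free yeast of the same strain were the positive control.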
SARS PLpro yeast: qHTS of Yeast-based Assay for SARS-CoV PLP; S. cerevisiae expressing SARS-CoV PLpro, growth rescue; Potency, µM (highest dose often 32.9 µM), without a hit: at the highest dose activity, positive = growth rescue, hits mostly activators; 0.19% of 330,000 active; calls by dose curve; note: 0% is about no effect; nearly all actives have a fitted effect of over 55% in size
* marks the source's active call; other numbers are inactive results; ? = inconclusive; · = no result given; ! = repeats disagree; [ ] = another dose, or the depositor's remark. Unless noted, calls come from the whole dose curve; as a rule, active = well fitted inhibition curve with a large enough effect; inconclusive = small, poorly fitted or top-dose-only effect, or another doubt; inactive = no such curve, though single readings can be large or run the other way. Potency is the fitted concentration of half-maximal effect.

SMILES | Pf growth 96h | Pf growth 48h | NS1 function inh | SARS PLpro yeast
CCc1cc(=O)n2[nH]c(-c3ccccc3)c(-c3ccccc3)c2n1 | 1.4% | 18.2% | 3.4% | 0.3%
CSc1ccc(/C=C(\NC(=O)c2ccco2)C(=O)N2CCCCC2)cc1 | -0.1% | -9.2% | -17.9% | 0.9%
CCn1cc(C(=O)NC2CCCCC2C)c(=O)c2ccc(C)nc21 (stereo unspecified) | 11.7µM* | 1.3% | -34.9% | ·
CC(=O)C(N=Nc1ccccc1)(Sc1nnc(-c2ccccc2)n1-c1ccccc1)C(C)=O | 11.7µM* | ? | -7.6% | -9.3%
CCOC(=O)N1CCN(c2nc3ccccc3nc2C(C#N)C(=O)NCCc2ccccc2)CC1 (stereo unspecified) | ? | 7.38µM* | -44.3% | 0.9%
O=C(NCCN1CCN(c2cccc(Cl)c2)CC1)c1ccc(CSc2nc3ccncc3[nH]2)cc1 | ? | 1.65µM* | · | 1.1%
CCN(Cc1ccccc1)C(=O)c1c(-c2ccccc2Cl)noc1C | ? | ? | -13.0% | 9.1%
CCOC(=O)c1sc(NC(=O)CSCc2c(C)noc2C)nc1C | ? | 10.4µM* | · | 1.6%
CCOC(=O)Cn1c(S(=O)(=O)Cc2cccc(F)c2)nc(-c2ccccc2)c1-c1ccccc1 | 5.86µM* | 8.28µM* | ? | -6.9%
O=C(NC(=S)Nc1ccccn1)c1cc(-c2ccccc2)nc2ccccc12 | -28.3% | 23.2% | 60.3% | 7.5%
CN(C)C(=O)c1ccc(-n2cnc3ccccc3c2=O)cc1 | 11.7µM* | -17.7%[5.75 µM] | · | -0.7%
O=C(NC1CCCCC1)C(c1ccc(F)cc1)N(Cc1ccco1)C(=O)Cn1nnc2ccccc21 (stereo unspecified) | · | -20.1% | 1.4% | 5.6%
Cn1c(N)c(C(=O)COC(=O)/C=C/c2ccccc2)c(=O)n(C)c1=O | · | · | · | -12.6%
CCn1cc(C(=O)O)c(=O)c2cnc(N3CCN(C(=S)Nc4ccccc4)CC3)nc21 | ? | 0.117µM* | ? | -0.3%
Cc1nn(-c2ccccn2)c2c1C(c1c(F)cccc1Cl)C1=C(N2)c2ccccc2C1=O (stereo unspecified) | 9.28µM* | 10.4µM* | -2.3% | 19.1%
COc1ccccc1NC(=S)NC(=O)c1c(-c2ccccc2Cl)noc1C | 22.4% | ? | ? | -1.9%
CC(=O)c1sc(NC(=O)CSCc2c(C)noc2C)nc1-c1ccccc1 | ? | 10.4µM* | · | -2.5%
O=C(N/N=C/c1ccco1)c1cc(-c2ccccc2)nc2ccccc12 | ? | -6.0% | -3.1% | ?
Cc1cc(C)cc(NC(=O)CSc2nc3ccccc3nc2N2CCCCC2)c1 | 9.28µM* | ? | 12.2% | 2.6%
CCOc1cccc(C(=O)Nc2ccccc2C(=O)N2CCN(C)CC2)c1 | 4.65µM* | 2.1% | 11.6% | 3.7%
C[C@H](CCCC(C)(C)O)[C@H]1CC[C@H]2[C@@H]3CC=C4C[C@@H](O)CC[C@]4(C)[C@H]3CC[C@]12C | -5.9% | 1.6% | · | ·
Cc1cc2c(c(=O)n1Cc1ccccc1)C1O[C@](c3ccsc3)(Cc3cc(C#N)ccc31)O2 | 22.0%[5.75 µM] | 1.69µM* | 28.6% | -2.5%[6.58 µM]
O=C(O)C1CCCN1S(=O)(=O)c1cccc2cccnc12 (stereo unspecified) | · | · | 5.2% | ·
CCN(CC)c1ccc(/C=C(\C#N)c2nc(-c3cccs3)c(NC(C)=O)s2)cc1 | 7.38µM* | 13.1µM* | ? | -2.8%
COC(=O)Cc1c(C)c2ccc(OCC(=O)N3CCCC(C)C3)c(C)c2oc1=O (stereo unspecified) | -21.3% | ? | -9.0% | -3.6%
SMILES | Pf growth 96h | Pf growth 48h | NS1 function inh | SARS PLpro yeast
Cc1ccc(NC(=O)CCNS(=O)(=O)c2ccc3c(c2)CCC(=O)N3)cc1F | 9.28µM* | 49.9% | 1.8% | 0.0%
COc1ccc(-c2nnc3ccc(SCC(=O)Nc4cc(C)on4)nn23)cc1 | ? | -14.9% | · | 1.0%
O=C(Nc1nc(-c2cccc(Br)c2)cs1)Oc1ccccc1 | 127.7% | 111.4% | -51.3% | -48.8%
Clc1cccc(CSc2nc3ccncc3[nH]2)c1 | ? | · | -0.8% | -4.1%
COc1ccccc1N1CCN(c2nc(C)cc(C)c2C#N)CC1 | 8.28µM* | 3.5% | -30.5% | -5.2%
CCOP(=O)(OCC)c1nc(-c2cccc([N+](=O)[O-])c2)oc1N1CCCCC1 | ? | 23.4% | · | 1.2%
CC1CN(C(=O)Nc2ccc(Br)cc2Cl)CC(C)O1 (stereo unspecified) | ? | -12.6% | -0.2% | -0.2%
Cc1cc(NC(=O)CSc2nnnn2C2CCCC2)no1 | 7.38µM* | 14.9% | 4.4% | 3.5%
COc1ccc(-c2noc(Cc3ccccc3OC)n2)cc1 | 13.1µM* | 12.8% | -31.5% | -7.9%
COc1ccc(C(C)(C)NC(=O)C2CCC(=O)N(C3CC3)C2)cc1OC (stereo unspecified) | -17.5% | -6.7% | 0.4% | 7.2%
CCCCNC(=O)c1cc2c(-c3ccc(Cl)cc3)nn(C)c2s1 | ? | · | -9.6% | -8.4%
CCN(CCNC(=O)c1ccc(CSc2nc3ccncc3[nH]2)cc1)c1ccccc1 | -24.4% | 10.4µM* | -2.3% | 2.3%
Cc1cc(=O)nc2c3ccccc3n(C(C)C(=O)Nc3cc(F)ccc3F)n12 (stereo unspecified) | 10.4µM* | ? | -3.9% | -2.0%
COC(=O)C1C(=O)C2=C(CC1C)NC(C)=C(C(=O)OC(C)C)C2c1ccc(C)o1 (stereo unspecified) | · | ? | 2.5% | 15.1%
COc1cccc(-c2cc(C(=O)NCc3ccco3)no2)c1 | ? | · | -11.4% | 4.3%
C=CCn1c(COc2ccc(F)cc2)nnc1SC(C)C(=O)NCC1CCCO1 (stereo unspecified) | ? | ? | · | -0.4%
CN(CCOc1ccccc1)C(=O)C1CCC(=O)N(CCCN2CCCC2=O)C1 (stereo unspecified) | ? | 7.7% | -0.9% | -2.8%
CN1CCN(c2ccccc2NC(=O)c2cccc(OCc3ccccc3)c2)CC1 | · | 5.22µM* | -35.0% | -3.4%
CC(C)C[C@H](NC(=O)c1nc[nH]c1C(=O)N(C)Cc1ccccc1)C(=O)OCc1ccccc1 | ? | ? | -7.9% | -2.0%
CCOC(=O)N1CCC(N2Cc3cccc(C(=O)Nc4ccccc4OC)c3C2=O)CC1 | ? | 9.28µM* | 20.5% | -1.8%
CC(C)(C)c1cnnn1-c1ccc(NC(=O)c2ccc(Br)o2)cc1 | 261.5% | 10.4µM* | -29.1% | 13.9%
CCN1CCCc2cc(CN(CCN3CCOCC3)C(=S)Nc3cccc(C)c3)ccc21 | 11.7µM* | ? | · | 4.9%
C=CCn1c(=S)[nH]c2cc(C(=O)Nc3ccc(F)cc3)ccc2c1=O | ? | -11.6% | 5.2% | -2.7%
Nc1nc2n(n1)C1(CCCCC1)C1=C(CCCC1)N2 | 10.4µM* | -0.9% | ? | -0.6%
CCC(C)C(=O)N[C@@H](c1ccccc1)[C@@H](O)C(=O)O[C@H]1C[C@@]2(O)[C@@H](OC(=O)c3ccccc3)C3[C@](C)(C(=O)[C@H](OC(C)=O)C(=C1C)C2(C)C)[C@@H](O)C[C@H]1OC[C@@]31OC(C)=O (stereo partly specified) | 0.233µM* | 0.465µM* | -47.2% | -2.7%
